Test results taken from PubChem BioAssay.
The source made the active and inactive calls.

How the values were obtained:
[1] = optical density shifts of acrAB sulA E. coli – strain DRC41, OD650, 48 h, E. coli filamentation inducer project, primary screen (AID 1152); settings: higher = more signal, called active from +8 up or from −8 down;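 note: E. coli MC1000 strain DRC41 lacking acrAB efflux pump and sulA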
[2] = probe aLefty1 binding on compound microarray – biochemical, small-molecule microarray, 635/667 nm fluorescence, primary screen (AID 1153); settings: higher = more signal;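 note: score merges spot fluorescence with signal-to-noise ratio from the scanned slide images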
[3] = plasmodial surface anion channel blockers, osmotic lysis – cell-based, P. falciparum Indochina, OD700, 1 h, primary screen (AID 1154); settings: P. falciparum Indochina infected RBC osmotic lysis, higher = more signal, called active from +8 up or from −8 down
[4] = plasmodial surface anion channel blockers, osmotic lysis – cell-based, P. falciparum Indochina, OD700, 2 h, primary screen (AID 1155);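 note: lysis reports solute entry through the parasite surface anion channel PSAC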; settings: P. falciparum Indochina infected erythrocytes, higher = more signal, called active from +8 up or from −8 down
[5] = changes in parasitized red cell lysis, either direction – P. falciparum Indochina, OD700, 3 h, PSAC antagonist project, primary screen (AID 1156); settings: P. falciparum-infected erythrocytes, osmotic lysis, higher = more signal, called active from +8 up or from −8 down
[6] = plasmodial surface anion channel blockers, osmotic lysis – cell-based, P. falciparum Indochina, OD700, 18 h, primary screen (AID 1157); settings: P. falciparum Indochina infected erythrocytes, osmotic lysis OD700, 18 h; higher = more signal, called active from +8 up or from −8 down
[7] = S6 kinase pathway phospho-S6 level changes – cell-based, A549, cytoblot, luminescence, serum-stimulated, primary screen (AID 1158); settings: 5 h, higher = more signal;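 note: serum-stimulated A549 lung adenocarcinoma cells; signal is phosphorylated S6 detected by cytoblot immunostaining with HRP secondary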
[8] = target: NADPH oxidase 2 (Homo sapiens) (UniProt P04839); assay: compounds shifting NOX2 Amplex Red fluorescence – cell-based, HEK293-NOX2, PMA-stimulated, NOX inhibitor project, primary screen (AID 1159); settings: 45 min, higher = more signal, called active from +8 up or from −8 down; note: test concentration not given here
[9] = target: NADPH oxidase 4 (Homo sapiens) (UniProt Q9NPH5); assay: compounds shifting NOX4 Amplex Red fluorescence – cell-based, HEK293-NOX4, tetracycline-induced, NOX inhibitor project, primary screen (AID 1160); settings: HEK293-NOX4, Amplex Red H2O2 fluorescence, 45 min; higher = more signal, called active from +8 up or from −8 down
[10] = target: NADPH oxidase 5 (Homo sapiens) (UniProt Q96PH1); assay: compounds shifting NOX5 Amplex Red fluorescence – cell-based, HEK293-NOX5, NOX inhibitor project, primary screen (AID 1161); settings: HEK293-NOX5, ionomycin, 45 min, higher = more signal
Chain of NADPH oxidase 5 (Homo sapiens) (Q96PH1 whole entry, looked up): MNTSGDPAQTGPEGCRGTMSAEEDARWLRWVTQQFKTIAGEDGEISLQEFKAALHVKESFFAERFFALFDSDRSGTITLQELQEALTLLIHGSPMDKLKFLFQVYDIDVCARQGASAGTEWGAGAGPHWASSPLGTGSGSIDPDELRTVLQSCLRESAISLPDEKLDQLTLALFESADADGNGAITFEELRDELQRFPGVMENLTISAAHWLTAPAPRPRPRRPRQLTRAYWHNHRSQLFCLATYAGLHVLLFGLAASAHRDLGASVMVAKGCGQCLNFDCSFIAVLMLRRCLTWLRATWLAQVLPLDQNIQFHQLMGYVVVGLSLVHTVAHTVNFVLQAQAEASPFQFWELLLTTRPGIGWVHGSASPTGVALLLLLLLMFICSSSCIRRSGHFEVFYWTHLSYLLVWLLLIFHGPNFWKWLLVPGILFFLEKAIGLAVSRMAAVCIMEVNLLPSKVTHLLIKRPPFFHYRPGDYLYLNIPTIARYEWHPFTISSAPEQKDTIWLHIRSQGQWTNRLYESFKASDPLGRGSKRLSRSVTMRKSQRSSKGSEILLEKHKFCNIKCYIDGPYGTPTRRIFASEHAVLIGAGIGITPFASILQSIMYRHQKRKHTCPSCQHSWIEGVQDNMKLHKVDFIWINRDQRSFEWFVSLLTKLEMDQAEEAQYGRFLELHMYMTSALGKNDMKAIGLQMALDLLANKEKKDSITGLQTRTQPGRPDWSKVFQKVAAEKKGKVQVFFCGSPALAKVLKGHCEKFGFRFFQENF

Chain of NADPH oxidase 4 (Homo sapiens) (Q9NPH5 whole entry, looked up): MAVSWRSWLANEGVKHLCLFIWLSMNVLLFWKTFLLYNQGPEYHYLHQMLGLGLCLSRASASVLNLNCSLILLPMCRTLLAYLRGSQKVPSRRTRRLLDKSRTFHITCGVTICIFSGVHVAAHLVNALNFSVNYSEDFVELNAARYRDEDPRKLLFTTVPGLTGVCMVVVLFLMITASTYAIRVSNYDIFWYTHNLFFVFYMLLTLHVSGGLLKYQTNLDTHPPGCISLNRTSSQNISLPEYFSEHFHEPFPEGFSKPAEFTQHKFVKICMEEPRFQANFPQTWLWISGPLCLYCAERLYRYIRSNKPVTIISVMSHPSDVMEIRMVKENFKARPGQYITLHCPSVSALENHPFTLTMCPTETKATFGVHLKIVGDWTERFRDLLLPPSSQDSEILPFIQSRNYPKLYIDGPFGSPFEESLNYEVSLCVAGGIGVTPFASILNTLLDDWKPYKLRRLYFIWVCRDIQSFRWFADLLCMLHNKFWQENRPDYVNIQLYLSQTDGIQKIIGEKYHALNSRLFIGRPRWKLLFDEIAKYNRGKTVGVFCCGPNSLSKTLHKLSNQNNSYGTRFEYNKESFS
Chain of NADPH oxidase 2 (Homo sapiens) (P04839 whole entry, looked up): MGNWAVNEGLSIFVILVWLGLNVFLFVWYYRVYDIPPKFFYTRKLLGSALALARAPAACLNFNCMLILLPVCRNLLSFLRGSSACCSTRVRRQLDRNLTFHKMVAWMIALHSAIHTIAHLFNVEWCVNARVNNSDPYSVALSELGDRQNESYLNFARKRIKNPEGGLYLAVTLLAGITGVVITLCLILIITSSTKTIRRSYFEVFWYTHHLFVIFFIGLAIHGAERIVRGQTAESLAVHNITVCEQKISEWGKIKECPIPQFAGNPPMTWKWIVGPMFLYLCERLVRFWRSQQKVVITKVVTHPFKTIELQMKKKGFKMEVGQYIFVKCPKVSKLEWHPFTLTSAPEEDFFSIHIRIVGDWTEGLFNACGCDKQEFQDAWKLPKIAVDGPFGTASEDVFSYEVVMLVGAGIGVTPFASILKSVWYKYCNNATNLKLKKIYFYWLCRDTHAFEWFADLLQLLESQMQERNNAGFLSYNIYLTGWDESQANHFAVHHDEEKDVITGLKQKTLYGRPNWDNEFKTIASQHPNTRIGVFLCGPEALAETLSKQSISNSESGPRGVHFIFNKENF

Row | SMILES | z-score [1] | composite z-score [2] | z-score [3] | z-score [4] | z-score [5] | z-score [6] | z-score [7] | z-score [8] | z-score [9] | z-score [10]
1 | O=C(NN=C1C[C@@H](O)[C@@H](O)[C@@H]2[C@@H]3C(=O)N(Cc4ccccc4)C(=O)[C@@H]3CC[C@H]12)OCc1ccccc1 | -0.202 (inactive) | -0.279 | 0.464 (inactive) | -1.04 (inactive) | -0.999 (inactive) | -1.46 (inactive) | -0.276 | 1.49 (inactive) | 0.638 (inactive) | -0.0528
2 | COC(=O)[C@H](C)NC(=O)CCC1CC(OC(=O)NCCc2ccc(F)cc2)CC2(CCCC(COC(=O)NCC3CCCCC3)O2)O1 (stereo not given in full) | -0.56 (inactive) | -0.0464 | 0.731 (inactive) | -0.391 (inactive) | 0.701 (inactive) | -0.957 (inactive) | 1.77 | -0.763 (inactive) | -1.47 (inactive) | -1.68
3 | O=C1[C@H]2[C@H]3[C@H](O)[C@H](O)CC(=NOC[C@@H](O)COCc4ccco4)[C@@H]3CC[C@H]2C(=O)N1Cc1ccccc1 | 0.119 (inactive) | 0.185 | 28.6 (active) | 4.72 (inactive) | 0.618 (inactive) | 1.21 (inactive) | -0.585 | -1.69 (inactive) | -0.3 (inactive) | -0.858
4 | CSCC[C@@H]1NC(=O)CC=C[C@@H](C)COC(=O)[C@H](C)COC1=O | 0.832 (inactive) | -0.321 | -0.274 (inactive) | -1.3 (inactive) | -0.92 (inactive) | -1.58 (inactive) | 2.08 | -1.01 (inactive) | 0.384 (inactive) | 0.515
5 | CO[C@@H]1COC(=O)[C@H](COCc2ccccc2)NC(=O)CC=C[C@@H](C)[C@H](OC)COC(=O)[C@@H](C)NC(=O)CC=C[C@H]1C | 0.52 (inactive) | -0.193 | -0.302 (inactive) | -0.0696 (inactive) | 0.386 (inactive) | 0.131 (inactive) | 0.166 | -0.74 (inactive) | 0.773 (inactive) | 0.436
6 | CCOC(=O)[C@H](CC(C)C)NC(=O)CCC1CC(OC(=O)NCc2ccc3c(c2)OCO3)CC2(CCCC(COC(=O)NCc3ccccc3)O2)O1 (stereo not given in full) | -0.729 (inactive) | 0.0004 | 7.67 (inactive) | 0.795 (inactive) | -0.626 (inactive) | 0.297 (inactive) | -0.251 | -0.398 (inactive) | 0.47 (inactive) | 0.202
7 | CC(CCC(=O)OC[C@H]1O[C@H](C#Cc2ccccc2)C=C[C@@H]1Oc1ccc(C)cc1)=NOC[C@@H](C)[C@H](OCc1ccccc1)C(C)C | -0.321 (inactive) | -0.378 | 0.551 (inactive) | 0.498 (inactive) | 0.901 (inactive) | 0.392 (inactive) | -0.0916 | 1.21 (inactive) | 1.16 (inactive) | 0.919
8 | CCOC(=O)[C@H](Cc1ccccc1)NC(=O)CCC1CC(OC(=O)NCc2ccc3c(c2)OCO3)CC2(CCCC(COC(=O)NCCOC)O2)O1 (stereo not given in full) | -0.11 (inactive) | -0.0428 | -1.89 (inactive) | -1.39 (inactive) | 0.61 (inactive) | -1.67 (inactive) | 2.53 | 0.195 (inactive) | -0.931 (inactive) | -2.16
9 | CC(CCN1CCc2nc(-c3ccccc3)c(-c3ccccc3)cc2C1)=NO[C@@H](C)c1cc(-c2c(C)cc(C)cc2C)no1 | -1.03 (inactive) | -0.0099 | -0.0185 (inactive) | -0.429 (inactive) | 1.5 (inactive) | -1.37 (inactive) | 0.831 | -0.861 (inactive) | -0.901 (inactive) | -0.296
10 | O=C(NN=C1C[C@@H](O)[C@@H](O)[C@@H]2[C@@H]3C(=O)N(Cc4ccc5c(c4)OCO5)C(=O)[C@@H]3CC[C@@H]12)OCc1ccccc1 | -0.989 (inactive) | 0.184 | 6.62 (inactive) | -0.207 (inactive) | 0.465 (inactive) | -1.85 (inactive) | -0.0564 | -1.78 (inactive) | -1.08 (inactive) | -1.39
11 | O=C1[C@H]2CCn3c(=O)n(-c4ccccc4)c(=O)n3[C@H]2[C@H](O)[C@@H]2O[C@H]12 | -0.323 (inactive) | -0.391 | -0.132 (inactive) | 0.105 (inactive) | 0.337 (inactive) | 0.304 (inactive) | -0.236 | -1.3 (inactive) | -0.584 (inactive) | 0.423
12 | O=C1C2=CC[C@H]3C(=O)N(Cc4ccccc4)C(=O)[C@H]3[C@H]2[C@H](O)[C@@H]2O[C@H]12 | -0.536 (inactive) | -0.379 | 0.472 (inactive) | 0.147 (inactive) | -0.178 (inactive) | 0.157 (inactive) | -0.451 | -1.41 (inactive) | 0.16 (inactive) | 0.44
13 | O=C1C=C[C@@H](O)[C@@H]2[C@@H]3C(=O)N(C4CCCCC4)C(=O)[C@@H]3CC[C@@H]12 | -0.188 (inactive) | -0.0501 | 0.0831 (inactive) | -0.0709 (inactive) | -0.446 (inactive) | 0.0822 (inactive) | -0.493 | 0.33 (inactive) | 0.563 (inactive) | -0.266
